Rows were chosen to be rich in hits. Some 3.6% of all compounds tested hit in one or more screens of this group.
GCN5L2 inh = GCN5L2 (KAT2A) acetyltransferase inhibition | GCN5L2 HAT assay, ThioGlo1 CoA-SH fluorescence | 390,000 tested, 0.21% active | Potency, µM (series often up to 58.9 µM), for the others: at the top dose activity change, negative = inhibition, most hits filed as inhibitors; note: potency is the fitted concentration of half-maximal effect; % is set by controls: 0 for no effect and ±100 for the full control effect
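Fluorescence readout, Ex340nm/Em540nm: ThioGlo1 (50uM final) reacts with free CoA thiol released as 20nM GCN5L2 acetylates H3(1-25) peptide (75uM) using acetyl-CoA (70uM). Compound and enzyme sat 15 min beforehand; 20 min room-temperature reaction.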
Rango dissoc inh = inhibitors of RanGTP-induced Rango-importin beta complex dissociation; O95149+P62826; Biochemical FRET Rango-importin beta, RanGTP-induced dissociation; Potency, µM (top dose mostly 46.1 µM), for inactives: top-dose activity change, negative = inhibition; 340,000 tested, 0.071% active; AID 540253; calls by dose curve; note: potency is the fitted concentration of half-maximal effect; % of control where 0% means no effect; nearly all actives have a fitted effect of over 45% in size
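Compounds sat 5 min at room temperature with 0.1 uM Rango biosensor plus 0.25 uM importin beta, then FRET pre-read. RanGTP-RCC1 (0.6 uM Ran, 2mM GTP, 0.2 uM RCC1) added for 45 min, and the CFP/YFP post-read measured blocked complex dissociation.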
PI5P4Ka inh = PI5P4K alpha (human) kinase inhibition; P48426; PI5P4Kalpha enzyme, ADP-Glo luminescence, 60 min; stronger effect = lower value; max response, %; 330,000 tested, 1.2% active; AID 652105; active = max response of -50% or lower; inconclusive = between -30% and -50%; inactive = -30% or higher; note: value at the top dose of about 77 µM; % is set by controls: 0 for no effect and ±100 for the full control effect
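Reactions run in 0.038 M HEPES pH 7.4, 0.28 mM EGTA, 0.1% CHAPS and 5% DMSO, with PI5P4Kalpha, substrate, compound and 5 microM ATP final, one hour at room temperature. Readout is ADP-Glo luminescence.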
PLK1 PBD inh = inhibitors of human PLK1 polo-box domain binding. P53350. Plk1 PBD binding of FITC phosphopeptide, fluorescence polarization. Potency, µM, without a hit: max response, negative = inhibition, most hits filed as inhibitors. 360,000 tested, 2.8% active. AID 720504; note: potency is the fitted concentration of half-maximal effect; series mostly up to about 57 µM; % is set by controls: 0 for no effect and ±100 for the full control effect; nearly all actives have a fitted effect of over 65% in size
VDR inh = blocks the human vitamin D receptor | VDR-SRC2-3 peptide fluorescence polarization, 2 h | AID 504847 | P11473 | Potency, µM, for the others: max response, negative = inhibition, most hits filed as inhibitors | 400,000 tested, 0.93% active; note: potency is the fitted concentration of half-maximal effect; % is set by controls: 0 for no effect and ±100 for the full control effect
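FP read-out; VDR + SRC2-3 coactivator peptide; 23 nl compound by pintool; 2 h RT incubation; reagents held at 4 deg C, protected from light.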
Rango complex inh = Rango-importin beta binding inhibition; Q14974; Rango CFP/YFP FRET sensor + importin beta, 45 min; Potency, µM (top dose mostly 92.2 µM), for inactives: at the highest dose inhibition of complex formation; 340,000 tested, 0.031% active; AID 540263; calls by dose curve;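 note: potency is the fitted concentration of half-maximal effect; 0% = DMSO wells and 100% = buffer wells lacking importin beta; nearly all actives have a fitted effect of over 15% in size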
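FRET biosensor Rango (snurportin 1 IBB between N-terminal EYFP and C-terminal Cerulean), 50 nM in PBS/1 mM DTT/0.02% Tween-20/0.1% BSA, preincubated 5 min RT with compound; 0.125 microM importin beta added, 45 min RT, CFP/YFP FRET ratio read.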
An asterisk follows results filed as active; u = inconclusive; x = no result given; ! = repeats disagree. Unless noted, calls come from the whole dose curve; as a rule, active = well fitted curve in the direction sought with a large enough effect; inconclusive = small, poorly fitted or top-dose-only effect, or another doubt; inactive = no such curve, though single readings can be large; an effect the other way counts as inactive or inconclusive.

SMILES	GCN5L2 inh	Rango dissoc inh	PI5P4Ka inh	PLK1 PBD inh	VDR inh	Rango complex inh
Clc1ccc(NC2(c3nnnn3C3CCCCC3)CCCCC2)cc1	-3%	2%	-12	27µM*	u	4%
COc1cccc(Nc2ncc3nc(CCc4ccccc4)c(=O)n(C4CC4)c3n2)c1	25µM*	x	x	x	4%	x
CCOc1ccc(NC(=O)C(=O)c2cc(C)n(-c3cc(C)cc(C)c3)c2C)cc1	-12%	x	x	x	19%	x
C=C(C(C)=O)C(O)c1cccc(OC)c1 (stereo unspecified)	x	x	x	x	8%	x
Cc1nn(CC(=O)NCc2ccccc2Cl)c(=O)c2cccn12	-3%	x	x	x	1%	x
CCOc1ccc(S(=O)(=O)N2CCN(c3nc(-c4ccccc4)nc4ccccc34)CC2)cc1OCC	x	x	x	x	-21%	x
COc1ccc2[nH]c(=O)c(CN(C(=O)c3cccnc3)c3cccc(C)c3)cc2c1	-2%	-20%	u	24µM*	u	-3%
O=C(Cn1cnc2c(OCc3ccccc3)ncnc21)NCc1ccccc1	-3%	13%	-22	24µM*	u	1%
CC(=O)C1=C(O)C(=O)N(Cc2cccnc2)C1c1ccc(Cl)cc1Cl (stereo unspecified)	-11%	10%	x	-7%	-4%	1%
CCCNC(=O)C1CC(=O)N(c2ccc(OCc3ccc(Cl)cc3)cc2)C1 (stereo unspecified)	-8%	1%	-6	-19%	-6%	5%
Cc1cccc(/N=C/c2c(C)[nH]n(-c3ccccc3)c2=O)n1	-1%	u	2	-29%	-4%	1%
CC/C(O)=C1\C(=O)CCCC1=NCCc1c(C)[nH]c2ccc(C)cc12	0%	0%	-3	30µM*	u	u
N#Cc1c(SCc2c(Cl)cccc2Cl)nc(N)[nH]c1=S	-16%	8%	-65*	30µM*	u	6%
COc1cccc(Oc2cn[nH]c2-c2ccc(OCC(=O)NN)cc2O)c1	-18%	-4%	-11	38µM*	-21%	3%
CC(=O)OCCOc1nc(NC(C)C)nc(NC(C)C)n1	2%	27%	4	30µM*	u	-2%
O=S(=O)(NCCNS(=O)(=O)c1cccs1)c1cccs1	-13%	2%	1	-2%	12%	1%
Cc1oc2ccc(OCc3ccc(F)cc3Cl)cc2c1C(=O)O	-1%	-7%	1	-6%	2%	2%
CC(=O)Nc1ccc2sn(-c3ccccc3)c(=O)c2c1	x	x	-82*	3.4µM*	x	x
COc1ccc(CS(=O)(=O)/C(Cl)=C(/Cl)C(=O)Nc2ccc(OC)nc2)cc1	-4%	3%	-7	u	40µM*	1%
Cc1ccc(Nc2nc3c(s2)CCC3)c(C)c1	1%	2%	1	-25%	-1%	-1%
COc1ccc(C(=O)N(Cc2sccc2C)C2CCS(=O)(=O)C2)cc1Cl (stereo unspecified)	-3%	x	x	x	14%	x
O=C(NC(c1ccccc1)c1ccccc1)c1ccc(S(=O)(=O)C(F)F)cc1	-3%	-8%	2	-6%	1%	-2%
CC(NC(=O)OCc1ccccc1)C(=O)Oc1cc2oc(=O)cc(-c3ccccc3)c2cc1Cl (stereo unspecified)	0%	u	-62*	-21%	13%	u
COc1ccc(-c2csc(NC(=S)NC(=O)c3cccs3)n2)cc1OC	-11%	-7%	-67*	-27%	-5%	-3%
CC(C)COc1ccc(C(=O)N2CCCCC2CCN2CCOCC2)cc1 (stereo unspecified)	-6%	x	x	x	-2%	x
SMILES	GCN5L2 inh	Rango dissoc inh	PI5P4Ka inh	PLK1 PBD inh	VDR inh	Rango complex inh
Nc1c(N)c2ccccc2oc1=O	-11%	-2%	x	3%	11%	-4%
CC(/C=C1\SC(=Nc2cccnc2)NC1=O)=C\c1ccccc1	-13%	-21%	u	27µM*	-22%	-1%
COc1ccc(C(=O)/C=C/c2ccc(OC)c(O)c2)c(F)c1	16%	-5%	-8	-11%	89µM*	2%
O=C(Nc1cc(C(=O)Nc2ccccc2C(=O)O)cc(C(=O)Nc2ccccc2C(=O)O)c1)c1ccccc1	u	0%	-82*	21µM*	u	4%
Cc1ccc(-c2cc(-c3n[nH]c(=S)o3)c3ccccc3n2)cc1	u	9%	-26	27µM*	-11%	3%
Cc1ccc(S(=O)(=O)Nc2ccnc3ccccc23)cc1	1%	1%	-11	27µM*	u	-4%
COc1ccc(-n2nc(C(=O)N3CCN(c4ccccc4OC)CC3)c3c4ccccc4n(C)c3c2=O)cc1Cl	-2%	x	x	x	-1%	x
NC(=O)c1c(NC(=O)c2cc(-c3ccc(F)cc3)on2)sc2c1CCCC2	-13%	x	x	x	56µM*	x
CCc1cc2c(cc3c(=O)n(CC(=O)N4CCN(C)CC4)ncn32)s1	-6%	13%	-9	21µM*	u	1%
COc1cc(O)cc(OC)c1OC	-13%	x	x	x	45µM*	x
O=S(=O)(CCN1CCN(C(c2ccccc2)c2ccccc2)CC1)C(F)(F)F	-1%	-6%	x	15µM*	u	-2%
COc1ccc(-n2ccnc2SCC(=O)Nc2cc(C)on2)cc1	-6%	-1%	-2	-5%	10%	-2%
O=C(O)c1ccc2c3c(cccc13)C(=O)N(c1ccccc1)C2=O	-17%	-17%	-13	u	27%	2%
O=C(CCCN1CCOCC1)c1ccc2c(c1)OCCO2	3%	-13%	x	-1%	-19%	0%
COc1ccc(OC)c(C2CC(=O)N3CN(c4ccc(C)c(Cl)c4)CSC3=C2C#N)c1 (stereo unspecified)	14µM*	-17%	-102*	u	16µM*	u
Cc1ccccc1-c1nc(CN2CCC(C(=O)NCc3ccc(F)cc3)CC2)c(C)o1	-8%	x	x	x	-14%	x
Cc1ccccc1NC(=O)CN1C(=O)CCn2nc(-c3cccn3C)cc21	-3%	x	x	x	12%	x
CC(=O)c1ccc(NC(=O)CSC2=Nc3ccccc3N=C(c3ccc(F)cc3)C2)cc1	u	x	x	x	2%	x
COc1ccc(CN2CCC(=O)N([C@H](CO)c3ccccc3)CC2)cc1OC	-2%	-6%	2	3%	-5%	-1%

High-throughput results (PubChem BioAssay)
